# Screens from PubChem BioAssay.
# FUS suppressor: suppressors of FUS proteinopathy in yeast; S. cerevisiae FUS-expressing, growth rescue, OD600, 24 h; Potency, µM (series often up to 76.6 µM), most hits filed as activators; hit rate 0.24% among 390,000; AID 1347120;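 note: plate controls were DMSO vehicle for no effect and reference control for full effect; nearly all actives have a fitted effect of over 55% in size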
#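 Compound concentration series was pinned onto galactose-induced FUS-expressing yeast seeded at OD 0.005. Plates sat 24hr at 30C; absorbance at 600 nm gave growth. DMSO served as background control.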
# aSyn yeast inh: rescues yeast growth from alpha-synuclein toxicity. Yeast expressing alpha-synuclein, growth rescue, BacTiter-Glo, 24 h. hit rate 0.14% among 370,000. Potency, µM (titrated, usually from 46.1 µM), for the others: top-dose growth rescue (activation), usual class: activators; note: % of control where 0% means no effect; nearly all actives have a fitted effect of over 65% in size
#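 Screening used galactose-induced yeast with toxic alpha-synuclein levels, exposed to compound for 24 hr at 30 deg C. Cell growth, read with BacTiter-Glo luminescence, gave the measured signal.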
# TDP43 rescue: inhibitors of TDP-43 toxicity in yeast; TDP-43 expressing yeast growth rescue, BacTiter-Glo, 24 h; Potency, µM (series often up to 46.1 µM), without a hit: top-dose growth rescue (activation), hits mostly activators; hit rate 1.8% among 410,000; note: % of control where 0% means no effect; nearly all actives have a fitted effect of over 50% in size
#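 Readout is BacTiter-Glo luminescence of cell growth, so inhibitors register as activators. TDP-43-expressing yeast at OD600=0.02 in galactose medium, after raffinose pregrowth to mid-log, were incubated with compound for 24 hr at 30 deg C.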
# Abeta rescue: compounds reversing amyloid beta toxicity in yeast; yeast expressing A-beta42, growth rescue, OD600, 48 h; response scale: 0% DMSO, 100% iron-clioquinol control; AID 1347071; Potency, µM (series often up to 46.1 µM), actives largely listed as activators; hit rate 0.063% among 410,000; note: nearly all actives have a fitted effect of over 55% in size
#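 Yeast A-beta toxicity model in growth medium with pinned compounds, 48 h at 30 C; growth read as absorbance at 600 nm. Normalized to FeCl3/clioquinol equimolar mix (positive) and DMSO (negative).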
# * hit, by the source's call; i = inactive; ? = inconclusive; . = not tested or not shown; [ ] = another dose, or the depositor's remark. Most compounds without a hit are left out; they make up all but 2.1% or so of the library. Calls come from the whole dose curve; as a rule, active = well fitted curve in the direction sought with a large enough effect; inconclusive = small, poorly fitted or top-dose-only effect, or another doubt; inactive = no such curve, though single readings can be large; an effect the other way counts as inactive or inconclusive. Potency is the fitted concentration of half-maximal effect.
SMILES,FUS suppressor,aSyn yeast inh,TDP43 rescue,Abeta rescue
COC(=O)C(C)Oc1ccc(-c2nccc(-c3cccs3)n2)cc1 (stereo not drawn),i,-10%,-9%,i[9.22 µM]
CC1=Nc2cc(C(=O)O)ccc2Sc2ccc(C)cc21,i,29%,13µM*,i
O=c1c2ccccc2oc2ccc(C#CC3(O)CCCCC3)cc12,?,-12%,20µM*,i
CCCCCSc1nc2c(c(=O)[nH]c(=O)n2C)n1CC,i,-9%,13µM*,i
N#CCc1ccc(OC[C@@H](O)CN2CCC(C(O)(c3ccccc3)c3ccccc3)CC2)cc1,i,.,.,.
O=C(NC(=S)N1CCN(c2ccc(Cl)cc2[N+](=O)[O-])CC1)c1ccco1,i,-1%,13µM*,i
Cc1cc(C(=O)O[C@@H]2CCC[C@@]3(C(=O)N(Cc4ccccc4)c4ccccc43)[C@H]2NC(=O)CCc2ccccc2)no1,i,.,.,.
CN(C)C(=O)c1cccc(-c2cnc3c(NC=O)cc(-c4cccc(C(F)(F)F)c4)cn23)c1,28µM*,-2%,0%,i
O=c1c2ccc([N+](=O)[O-])cc2ncn1CCOc1cccc(Br)c1,i,5%,5%,i
COC(=O)c1ccc(-n2c(CCC(=O)O)ccc2-c2ccc(C)cc2)cc1,i,21%,-13%,i
CC(C)Oc1ccc(F)cc1-c1cc(C(=O)NC2CCCCC2)[nH]n1,i,-7%,16µM*,i
C[C@@]12C(=O)Nc3ccc(Cl)cc3C(=O)N1[C@H]1c3ccccc3OC[C@@H]1[C@@H]2c1ccccc1,28µM*,-2%,-47%,i
COc1cccc(/C=C2\CC3(OC(=O)c4ccc(Cl)cc4)CCCN2C3)c1 (stereo not drawn),i,.,.,.
CSc1nc2ccc(NS(=O)(=O)c3cccc(Cl)c3Cl)cc2s1,?,-17%,32µM*,i
CCOC(=O)Cn1c(CN(Cc2ccccc2)Cc2ccccc2)nc2c1c(=O)n(C)c(=O)n2C,?,1%,22µM*,i
O=C1N[C@@H](Cc2c[nH]c3ccccc23)COC(=O)[C@H](Cc2ccc(F)cc2)C/C=C\C[C@@H]1CC(=O)N(CCO)Cc1ccccc1,28µM*,6%,22%,i
Cc1cccc(OCCCC(=O)NNC(=O)c2ccccn2)c1,i,?,22µM*,?
CS(=O)(=O)c1ncc(Cl)c(C(=O)N2CCN(c3cccc(Cl)c3)CC2)n1,i,9%,13µM*,i
Cc1ccc(/C(N)=N/OC(=O)Cc2ccccc2)cc1,i,-20%,9%,i
O=C(c1cc2ccccc2cc1O)N1CCN(c2cccc(Cl)c2)CC1,i,13%,11µM*,?
Fc1ccc(CCNc2ncnc3nc[nH]c23)cc1,.,5%,.,.
COc1ccc(C(=O)O/N=C(\N)c2ccc(Cl)cc2)cc1,i,-40%,?,i
COc1ccc(-c2cc(C(=O)OCC(=O)NC3CC3)c3ccccc3n2)cc1,?,0%,18%,i
COc1ccc(Cn2cc(CN3[C@H](CC(C)C)COc4cc(Br)ccc4S3(=O)=O)nn2)cc1,i,.,.,.
C=CCN1C(=O)[C@@H](CC(=O)NCCCN2CCCC2=O)[C@]2(C(=O)OCC)CCCCC/C=C/12,i,.,.,.
SMILES,FUS suppressor,aSyn yeast inh,TDP43 rescue,Abeta rescue
Cc1cc(S(=O)(=O)Nc2c(NC3CCCCC3)c3ccccc3oc2=O)ccc1F,i,7%,6%,.
Cc1cc(Cl)ccc1NC(=O)C1CCCN1C(=O)c1cccs1 (stereo not drawn),i,10%,-7%,i
CC12CCC(C(=O)N(CSC(=S)N/N=C\c3ccccc3O)C1=O)C2(C)C (stereo not drawn),i,?,25µM*,?
Nc1ccc(C2CCCc3nonc32)c2nonc12 (stereo not drawn),i,1%,22µM*,i
Cc1c(NC(=O)C(=O)/C=C(/O)c2ccccc2)c(=O)n(-c2ccccc2)n1C,.,11%,-49%,i
C=Cc1ccc(CC2(C)C(=O)Nc3ccc(Cl)cc32)cc1 (stereo not drawn),i,?,0%,?
CSCCC(c1nc2ccccc2[nH]1)n1c(=O)c(-c2cc3ccccc3[nH]2)nc2ccccc21 (stereo not drawn),i,-19%,18µM*,?
CCCOc1ccc(CCC(=O)O)cc1,i,1%,14µM*,i
Cc1ccc(S(=O)(=O)N2CCN(C(=O)Cc3ccccc3)CC2)cc1C,i,-1%,22%,i
CCc1sc(C(=O)NCc2ccco2)cc1C,i,5%,24%,i
Cn1c(/C=C/c2ccc(Cl)cc2)c([N+](=O)[O-])c(=O)n(C)c1=O,i,6%,18µM*,i
Cc1ccccc1-n1nc(CO)c(C(=O)NCC(c2ccccc2)c2ccccc2)n1,i,.,8%,i
O=S1(=O)c2ccc(Br)cc2OC[C@@H](Cc2ccccc2)N1Cc1cn(Cc2ccc(C(F)(F)F)cc2)nn1,i,.,.,.
O=c1cc(O)c2ccc(O)cc2o1,i,?,14µM*,i
O=C(CSc1nnc(COc2ccccc2)n1-c1ccccc1)Nc1ccc(S(=O)(=O)Nc2nccs2)cc1,20µM*,.,.,.
